Experimental findings from PubChem BioAssay (NCATS) are described below.

Results filed as inconclusive are left out. Active and inactive are the calls of the source. Calls come from the whole dose curve; as a rule, active = well fitted curve in the direction sought with a large enough effect; inconclusive = small, poorly fitted or top-dose-only effect, or another doubt; inactive = no such curve, though single readings can be large; an effect the other way counts as inactive or inconclusive.
Potency is the fitted concentration of half-maximal effect.

The target in one assay is Luciferin 4-monooxygenase (Photinus pyralis) (UniProt P08659). The experiment in a line: Biochemical firefly luciferase enzyme assay for NPC (AID 624030).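 For activity change, negative = inhibition: purified P. pyralis luciferase at 10 nM with luciferin and ATP substrate; 0% = DMSO and -100% = full luciferase inhibition by PTC124 control.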 Note: nearly all actives have a fitted effect of over 70% in size. As to conditions: purified P. pyralis luciferase, luminescence, 5 min; series mostly up to 58.6 µM; activity change, negative = inhibition: at the top concentration. A digest of the protocol: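 Purified P. pyralis luciferase at 10 nM in 50 mM Tris Acetate (final), luminescence read within 5 minutes of enzyme addition to compounds. Activity normalised to PTC124 versus DMSO; concentration-response curves classed by r2, magnitude and activity.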
Luciferin 4-monooxygenase (Photinus pyralis), sequence (P08659 whole entry, looked up): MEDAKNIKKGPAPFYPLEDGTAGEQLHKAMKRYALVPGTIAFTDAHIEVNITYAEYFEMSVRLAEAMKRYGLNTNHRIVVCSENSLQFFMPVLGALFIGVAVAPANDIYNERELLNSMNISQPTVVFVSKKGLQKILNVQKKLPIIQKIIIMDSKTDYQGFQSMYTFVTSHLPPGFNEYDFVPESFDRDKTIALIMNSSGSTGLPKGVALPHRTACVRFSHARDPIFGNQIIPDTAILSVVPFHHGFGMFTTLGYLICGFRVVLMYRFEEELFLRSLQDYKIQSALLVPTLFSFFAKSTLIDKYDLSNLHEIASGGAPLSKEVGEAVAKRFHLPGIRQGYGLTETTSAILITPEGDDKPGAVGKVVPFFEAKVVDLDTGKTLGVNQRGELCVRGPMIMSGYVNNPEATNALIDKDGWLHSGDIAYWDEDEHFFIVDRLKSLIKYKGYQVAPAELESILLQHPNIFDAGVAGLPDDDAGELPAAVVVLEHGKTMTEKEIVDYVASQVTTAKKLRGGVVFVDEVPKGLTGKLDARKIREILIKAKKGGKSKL
As to `COc1cc(N)c(Cl)cc1C(=O)NC1CCN(Cc2ccccc2)CC1`, the “activity change, negative = inhibition” value is -0.288% [at 24.9 µM] (inactive).
In the case of `CC[C@H](c1ccc(O)cc1)[C@@H](CC)c1ccc(O)cc1`, the “activity change, negative = inhibition” value was -10.4% [at 24.9 µM] (inactive).
Same read-out and setting: with `CCN(CC)CCOc1ccccc1C(=O)CCc1ccccc1` the figure was -5.96% (inactive).
Same read-out and setting: as for `CN(Cc1ccc(C(C)(C)C)cc1)Cc1cccc2ccccc12`, the figure is 2.19% (inactive).
As for `CCOC(=O)Nc1ccc2c(c1)N(C(=O)CCN1CCOCC1)c1ccccc1S2`, the “activity change, negative = inhibition” value was -1.7% [at 24.9 µM] (inactive).
The same measure, in the same setting: as for `C=CCN1CCc2nc(N)sc2CC1`, the figure is 0.635% (inactive).
As to `NS(=O)(=O)Cc1noc2ccccc12`, the “activity change, negative = inhibition” value is 4.59% (inactive).
Still for that read-out and setting: as for `O=[N+]([O-])c1cccc(S(=O)(=O)NCCNS(=O)(=O)c2cccc([N+](=O)[O-])c2)c1`, the figure is 0.151% (inactive); as for `O=C(CN1CCN(Cc2ccc3c(c2)OCO3)CC1)N1c2ccccc2Sc2ccccc21`, -1.84% (inactive); as for `NCCNC(=O)c1ccc(Cl)cn1`, 4.78% (inactive).
Consider `CN=C(N)NCCC[C@H](N)C(=O)O`, for which the Potency entry is “inactive”.
Still for that read-out and setting: with `CCOC(=O)[C@H](CCc1ccccc1)N[C@@H](C)C(=O)N1[C@H](C(=O)O)C[C@H]2CCCC[C@@H]21` the entry was “inactive”.
Take `Cc1ccc2c(Br)cc(Br)c(O)c2n1`: the “activity change, negative = inhibition” value is -3.38% (inactive).
For the compound `CCCCCCCCCCCCCC[N+](C)(C)Cc1ccccc1`, the “activity change, negative = inhibition” value was 17.8% (inactive).
Still for that read-out and setting: as for `CC(C)NCC(O)c1ccc2ccccc2c1` (stereo not given), the figure is 3.44% (inactive); as for `CCCCCCCCCCCCSCCOCCO`, -0.482% (inactive).
The same measure, in the same setting: as for `C#C[C@]1(OC(C)=O)CC[C@H]2[C@@H]3CCC4=C/C(=N/O)CC[C@@H]4[C@H]3CC[C@@]21CC`, the figure is -8.36% (inactive); as for `CCCCNc1ccc(C(=O)OCCOCCOCCOCCOCCOCCOCCOCCOCCOC)cc1`, -2.43% [at 24.9 µM] (inactive).
Consider `O=c1[nH]c(=O)n([C@H]2C[C@H](O)[C@@H](CO)O2)cc1F`, for which the “activity change, negative = inhibition” value was 1.13% (inactive).
On the same count and under the same terms, with `CC(C)(C)NC[C@H](O)COc1nsnc1N1CCOCC1` the figure was -4.07% (inactive); with `Cc1ccc(-c2ncc(Cl)cc2-c2ccc(S(C)(=O)=O)cc2)cn1`, 2.49% (inactive); with `CO[C@]12C[C@@H](COC(=O)c3cncc(Br)c3)CN(C)[C@@H]1Cc1cn(C)c3cccc2c13`, 2.73% (inactive).
On the same count and under the same terms, with `c1ccc(CC2=NCCN2)cc1` the figure was 0.15% [at 24.9 µM] (inactive).
With `NC(N)=NCc1cccc(I)c1`, the Potency entry was “inactive”.
Regarding `NCc1ccccc1Sc1ccccc1CO`, the “activity change, negative = inhibition” value is -0.76% (inactive).
Still for that read-out and setting: with `CN(CCCN1c2ccccc2CCc2ccccc21)CC(=O)c1ccc(Cl)cc1` the figure was 1.18% (inactive); with `COc1ccccc1N1CCN(CCCCNC(=O)c2ccc(-c3ccc(C(C)=O)cc3)cc2)CC1`, 1.6% (inactive); with `NC(=S)N/N=C/c1cccnc1`, 1.79% (inactive).
Regarding `CNCCCCOc1ccccc1Cc1ccccc1`, the “activity change, negative = inhibition” value is 12.6% (inactive).
For `O=C(Nc1ncc([N+](=O)[O-])s1)c1cccs1`, the Potency was 3.61 µM (active).
In the case of `Cl/C(=C\n1cncn1)c1ccc(Cl)cc1Cl`, the “activity change, negative = inhibition” value was -8.79% (inactive).
Consider `O=C(CCN1CCN2CCCC2C1)N1c2ccccc2Sc2ccc(Cl)cc21` (stereo not given), for which the “activity change, negative = inhibition” value is 6.33% (inactive).
On to `Cc1c(-c2ccccc2)oc2c(C(=O)OCCN3CCCCC3)cccc2c1=O`, for which the “activity change, negative = inhibition” value was 0.593% [at 24.9 µM] (inactive).

Tested on in the next assay: not listed separately
Briefly: S16 Schwann cell viability assay (CellTiter-Glo assay) (AID 624031).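 For activity change, negative = cytotoxicity: cellular ATP luminescence as a viability measure; plate controls were DMSO-treated cells for no effect and cell-free wells for full effect.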 Note: nearly all actives have a fitted effect of over 70% in size. As to conditions: S16 rat Schwann cells viability, 24 h; series mostly up to 57.5 µM; activity change, negative = cytotoxicity: at the top concentration. Put shortly: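 Native S16 Schwann cells (rat), serum-containing medium, overnight attachment then 24 h drug exposure at 37 °C/5% CO2. CellTiter-Glo ATP signal; normalized to cell-free and vehicle wells.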
(In general: In ATP-based viability assays light output follows the ATP content of the culture.)
As to `COc1cc(N)c(Cl)cc1C(=O)NC1CCN(Cc2ccccc2)CC1`, the “activity change, negative = cytotoxicity” value is -0.833% [at 25.7 µM] (inactive).
Same read-out and setting: as for `CC[C@H](c1ccc(O)cc1)[C@@H](CC)c1ccc(O)cc1`, the figure is -2.1% [at 25.7 µM] (inactive); as for `CCOC(=O)Nc1ccc2c(c1)N(C(=O)CCN1CCOCC1)c1ccccc1S2`, -16.6% [at 25.7 µM] (inactive).
Same read-out and setting: with `NS(=O)(=O)Cc1noc2ccccc12` the figure was 18.1% (inactive).
As for `CCOC(=O)[C@H](CCc1ccccc1)N[C@@H](C)C(=O)N1[C@H](C(=O)O)C[C@H]2CCCC[C@@H]21`, the “activity change, negative = cytotoxicity” value was 13.3% (inactive).
As for `O=C(O)C1(C(=O)O)CCC1.[NH2-].[NH2-].[Pt+2]`, the “activity change, negative = cytotoxicity” value was 6.08% (inactive).
On the same count and under the same terms, as for `CCOc1cc(OCC)c(C(=O)CCC(=O)O)cc1OCC`, the figure is -7.25% (inactive).
Turning to `CCCCCCCCCCCCSCCOCCO`, the “activity change, negative = cytotoxicity” value was 14% (inactive).
With `CCCCNc1ccc(C(=O)OCCOCCOCCOCCOCCOCCOCCOCCOCCOC)cc1`, the “activity change, negative = cytotoxicity” value is 2.94% [at 25.7 µM] (inactive).
On the same count and under the same terms, as for `O=c1[nH]c(=O)n([C@H]2C[C@H](O)[C@@H](CO)O2)cc1F`, the figure is 14.2% (inactive).
The same measure, in the same setting: as for `CC(C)(C)NC[C@H](O)COc1nsnc1N1CCOCC1`, the figure is 14.2% (inactive); as for `Cc1ccc(-c2ncc(Cl)cc2-c2ccc(S(C)(=O)=O)cc2)cn1`, -3.49% (inactive).
Same read-out and setting: as for `CCc1oc2ccccc2c1C(=O)c1cc(Br)c(O)c(Br)c1`, the figure is 2.59% (inactive); as for `c1ccc(CC2=NCCN2)cc1`, 5.42% [at 25.7 µM] (inactive); as for `NC(N)=NCc1cccc(I)c1`, -5.83% (inactive).
For `CNCCCCOc1ccccc1Cc1ccccc1`, the Potency is 28.7 µM (active).
In the case of `Cc1c(-c2ccccc2)oc2c(C(=O)OCCN3CCCCC3)cccc2c1=O`, the “activity change, negative = cytotoxicity” value is -2.1% [at 25.7 µM] (inactive).

Tested on in a further assay: not listed separately
The experiment in a line: S16 Schwann cell PMP22 intronic element firefly luciferase assay (AID 624032).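 For activity change, negative = inhibition: plate controls were DMSO for no effect and PTC124 positive control mean for full effect.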 Note: nearly all actives have a fitted effect of over 30% in size. The settings on record: S16 rat Schwann cells, PMP22 element FLuc, 24 h; series mostly up to 57.5 µM; activity change, negative = inhibition: at the top concentration. Put shortly: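 Rat S16 Schwann cells stably carrying firefly luciferase driven by a PMP22 intronic element, in 10% FBS, treated 24 h at 37 C. ONE-Glo luminescence normalized to PTC124 control and DMSO (0%); curves classed by r2, magnitude and activity.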
As to `COc1cc(N)c(Cl)cc1C(=O)NC1CCN(Cc2ccccc2)CC1`, the “activity change, negative = inhibition” value is -2.39% [at 25.7 µM] (inactive).
Still for that read-out and setting: with `CCN(CC)CCOc1ccccc1C(=O)CCc1ccccc1` the figure was -10.4% (inactive); with `CN(Cc1ccc(C(C)(C)C)cc1)Cc1cccc2ccccc12`, 0.816% (inactive).
Same read-out and setting: with `C=CCN1CCc2nc(N)sc2CC1` the figure was 10.5% (inactive); with `NS(=O)(=O)Cc1noc2ccccc12`, 12.2% (inactive).
As to `O=[N+]([O-])c1cccc(S(=O)(=O)NCCNS(=O)(=O)c2cccc([N+](=O)[O-])c2)c1`, the “activity change, negative = inhibition” value was -5.61% (inactive).
Turning to `O=C(CN1CCN(Cc2ccc3c(c2)OCO3)CC1)N1c2ccccc2Sc2ccccc21`, the Potency is 12.8 µM (active).
Turning to `NCCNC(=O)c1ccc(Cl)cn1`, the “activity change, negative = inhibition” value was -13.5% (inactive).
Still for that read-out and setting: as for `CCOC(=O)[C@H](CCc1ccccc1)N[C@@H](C)C(=O)N1[C@H](C(=O)O)C[C@H]2CCCC[C@@H]21`, the figure is -18.8% (inactive).
Still for that read-out and setting: with `Cc1ccc2c(Br)cc(Br)c(O)c2n1` the figure was -30.4% (inactive); with `O=C(O)C1(C(=O)O)CCC1.[NH2-].[NH2-].[Pt+2]`, 11.7% (inactive).
`CCCCCCCCCCCCCC[N+](C)(C)Cc1ccccc1`: the Potency was 32.2 µM (active).
As to `CC(C)NCC(O)c1ccc2ccccc2c1` (stereo not given), the “activity change, negative = inhibition” value was -6.31% (inactive).
As for `C#C[C@]1(OC(C)=O)CC[C@H]2[C@@H]3CCC4=C/C(=N/O)CC[C@@H]4[C@H]3CC[C@@]21CC`, the Potency is 8.09 µM (active).
Regarding `CCCCNc1ccc(C(=O)OCCOCCOCCOCCOCCOCCOCCOCCOCCOC)cc1`, the “activity change, negative = inhibition” value was -19.1% [at 25.7 µM] (inactive).
Take `CC(C)(C)NC[C@H](O)COc1nsnc1N1CCOCC1`: the “activity change, negative = inhibition” value was -0.117% (inactive).
Still for that read-out and setting: with `CCc1oc2ccccc2c1C(=O)c1cc(Br)c(O)c(Br)c1` the figure was -7.21% (inactive); with `CO[C@]12C[C@@H](COC(=O)c3cncc(Br)c3)CN(C)[C@@H]1Cc1cn(C)c3cccc2c13`, -8.37% (inactive).
`NC(N)=NCc1cccc(I)c1`: the “activity change, negative = inhibition” value was -23% (inactive).
On the same count and under the same terms, as for `NCc1ccccc1Sc1ccccc1CO`, the figure is -26.5% (inactive); as for `COc1ccccc1N1CCN(CCCCNC(=O)c2ccc(-c3ccc(C(C)=O)cc3)cc2)CC1`, 18.7% (inactive); as for `NC(=S)N/N=C/c1cccnc1`, -19.2% (inactive).
The same measure, in the same setting: with `O=C(Nc1ncc([N+](=O)[O-])s1)c1cccs1` the figure was 52.9% (inactive).
The same measure, in the same setting: with `Cl/C(=C\n1cncn1)c1ccc(Cl)cc1Cl` the figure was -7.67% (inactive).
Take `O=C(CCN1CCN2CCCC2C1)N1c2ccccc2Sc2ccc(Cl)cc21` (stereo not given): the “activity change, negative = inhibition” value was -12.4% (inactive).
